# Compound activity: PubChem, National Center for Advancing Translational Sciences (NCATS)
# CtBP-E1A blk: qHTS Assay for Inhibitors of the CtBP/E1A Interaction; CtBP / adenovirus E1A interaction (AlphaScreen); AlphaScreen GST-E1A/His-CtBP binding, 1536-well; stronger effect = lower value; activity change, % (concentration not given with the values); hit rate 0.49% among 340,000; in the data active = activity change below about -65%; inconclusive = mostly about -30% to -63%; also: % is scaled to controls: 0 for no effect and ±100 for the full control effect
#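 AlphaScreen with 125 nM GST-E1A and 125 nM His-CtBP (5X stocks) in Tris pH 8.0, 300 mM NaCl, BSA, Tween 20, TCEP. Compounds preincubated 2 h at 37 deg C, then glutathione donor/nickel acceptor beads added for 1 h at 37 deg C in dark.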
# HP1b chromo inh: HTS for Inhibitors of HP1-beta Chromodomain Interactions with Methylated Histone Tails; AlphaScreen HP1-beta / biotin-H3K9me3 peptide binding; Potency, µM (titrated, usually from 114 µM), inactives show at the highest dose activity change, negative = inhibition, most hits filed as inhibitors; hit rate 0.56% among 390,000; AID 540317, 2011; also: potency is read from the fitted curve at half-maximal effect; nearly all actives have a fitted effect of over 70% in size
# Target sequence (P83916 whole entry, looked up): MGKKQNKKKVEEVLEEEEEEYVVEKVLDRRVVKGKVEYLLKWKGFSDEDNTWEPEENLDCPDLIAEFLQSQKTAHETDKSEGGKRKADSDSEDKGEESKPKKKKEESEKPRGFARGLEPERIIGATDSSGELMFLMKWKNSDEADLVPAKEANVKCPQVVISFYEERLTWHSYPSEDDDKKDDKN
#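 Compound inhibition of the preformed complex between 50 nM HP1-beta and 50 nM biotinylated H3K9me3 peptide was read by AlphaScreen. Buffer was PBS pH 7.4 with 0.01% Tween-20. Incubations ran 30 min at room temperature, with 10 ug/mL donor/acceptor beads.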
# BAZ2B inh: qHTS Assay for Inhibitors of BAZ2B | Bromodomain adjacent to zinc finger domain protein 2B (Homo sapiens), Q9UIF8 | AlphaScreen BAZ2B-H3K14Ac peptide displacement | Potency, µM (series often up to 114 µM), without a hit: at the highest dose activity change, negative = inhibition, usual class: inhibitors | hit rate 4.4% among 360,000 | AID 504333, 2011; also: potency is read from the fitted curve at half-maximal effect; % is scaled to controls: 0 for no effect and ±100 for the full control effect; nearly all actives have a fitted effect of over 60% in size
#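 Complex of BAZ2B and biotin-H3K14Ac (50 nM apiece) forms over 30 min at RT, then faces library compounds up to 110 uM for another 30 min; AlphaScreen beads added, 20 min dark incubation, luminescence read.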
# Six1-Eya2 inh: qHTS Assay for Inhibitors of the Six1/Eya2 Interaction. AlphaScreen GST-Six1/His-Eya2 binding, biochemical; stronger effect = lower value. Homeobox protein SIX1 (Homo sapiens) + Protein phosphatase EYA2 (Homo sapiens), …. hit rate 0.56% among 360,000. activity change, % (test concentration not listed); in the data active = activity change below about -65%; inconclusive = mostly about -30% to -63%; also: % is scaled to controls: 0 for no effect and ±100 for the full control effect
#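 GST-Six1 + His-Eya2 (5X stock: 250/500 nM); Tris pH 8.0, 300 mM NaCl, 0.05% BSA, 0.02% Tween 20; GSH donor/Ni acceptor beads; 1 h 37 °C dark; AlphaScreen readout.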
# JMJD2A Tudor: qHTS Assay for Inhibitors of JMJD2A-Tudor Domain; Lysine-specific demethylase 4A (Homo sapiens), O75164; AlphaScreen JMJD2A-Tudor / H3K4me3 peptide binding; Potency, µM (doses to about 114 µM), for inactives: top-dose activity change, negative = inhibition, actives largely listed as inhibitors; hit rate 4.4% among 390,000; AID 504339, 2011; also: potency is read from the fitted curve at half-maximal effect; % is scaled to controls: 0 for no effect and ±100 for the full control effect; nearly all actives have a fitted effect of over 50% in size
# G9a inh: qHTS Assay for Inhibitors of Histone Lysine Methyltransferase G9a; G9a H3K9 monomethylation, AlphaScreen, 2 h; hit rate 8.8% among 350,000; Potency, µM (doses to about 102 µM), inactives show top-dose activity, negative = inhibition, usual class: inhibitors; AID 504332, 2011; also: potency is read from the fitted curve at half-maximal effect; % is scaled to controls: 0 for no effect and ±100 for the full control effect; nearly all actives have a fitted effect of over 75% in size
# Target sequence (Q96KQ7 913-1193 limits assumed): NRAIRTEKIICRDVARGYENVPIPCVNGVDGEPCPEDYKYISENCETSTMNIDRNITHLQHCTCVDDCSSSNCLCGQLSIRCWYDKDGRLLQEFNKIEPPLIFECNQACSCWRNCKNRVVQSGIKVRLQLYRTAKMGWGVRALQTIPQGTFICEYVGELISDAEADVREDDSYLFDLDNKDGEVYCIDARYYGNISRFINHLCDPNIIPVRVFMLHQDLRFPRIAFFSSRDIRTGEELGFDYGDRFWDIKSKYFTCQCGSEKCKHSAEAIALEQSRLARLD
#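 Signal arises when biotinylated H3K9 peptide, once monomethylated, bridges streptavidin donor and antibody-captured acceptor beads. Enzyme at 20 nM was preincubated 15 min with test compounds; peptide 500 nM and SAM 20 uM then reacted for 2 h.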
# An asterisk follows results filed as active; ? = inconclusive; nt = no result given; ! = not active in a repeat; [ ] = another dose, or the depositor's remark. A selection: hits, their analogues and other compounds. The true share with any hit is near 10%. Unless noted, calls follow the shape of the dose curve; as a rule, active = well fitted inhibition curve with a large enough effect; inconclusive = small, poorly fitted or top-dose-only effect; inactive = no such curve, though single readings can be large or run the other way.
SMILES,CtBP-E1A blk,HP1b chromo inh,BAZ2B inh,Six1-Eya2 inh,JMJD2A Tudor,G9a inh
CC(C)C(C(=O)Nc1ccccc1F)N1C(=O)c2ccccc2C1=O (centres undefined),-2,15%,nt,2,-19%,nt
O=C(c1cccc(F)c1)N1CCC(N2CCCCCC2)CC1,4,?,56µM*,3,2.2µM*,22µM*
CCOc1ccc(-n2c(C)nc3cc(C(=O)NC4CCCC4)ccc32)cc1,nt,34%,-3%,nt,-13%,?
O=C(Nc1cccc2[nH]ncc12)NS(=O)(=O)c1ccccc1,nt,37%,?,-13,-5%,40µM*
COc1ccc(N2C(=O)/C(=C/c3cccnc3)NC2=S)cc1,5,34%,5%,7,-12%,?
CCOC(=O)c1cnc(Cc2ccccc2)[nH]c1=O,-1,22%,-1%,7,-11%,9%[0.501 µM]
COc1ccc(C(=O)N[C@H](C(=O)Nc2ccc(S(=O)(=O)N3CCOCC3)cc2)C(C)C)cc1,9,44%,-25%,0,-3%[11.4 µM],7%
COc1ccc(OCc2ccc(-c3nc(C#N)c(N4CCC(C)CC4)o3)o2)cc1,nt,?,3.5µM*,nt,?,3.5µM*
CCC(CC)C(=O)Nc1nnc(S(=O)(=O)N2c3ccccc3CC2C)s1 (centres undefined),3,42%,25µM*!,-3,50µM*!,-9%
Cc1ccc(C)c(N2CCN(C(=O)c3ccc4c(Cl)c5c(nc4c3)CCCC5)CC2)c1,nt,23%,?,nt,-22%,?
COc1ccc(C(=O)NNC(=O)CNC(=O)C2CCCCC2)cc1,2,44%,2%,-5,-4%,10%
COc1ccc(-n2c(CN3CCN(c4ccccc4)CC3)nc3ccc([N+](=O)[O-])cc3c2=O)c(OC)c1,-27,?,-38%,-21,?,40µM*
O=C(NCCc1ccc(Cl)cc1)c1cc(-c2ccncc2)nc2ccccc12,1,56%,-10%,-2,-3%[11.4 µM],19%[59 µM]
COc1ccc(C2NC(=O)C(C#N)=C(S)N2c2cccc(C)c2)cc1OC (centres undefined),-7,23%,-35%,-4,-18%[57.1 µM],40µM*
Cc1nn(C(C)C(=O)N/N=C/c2ccc(N(C)C)cc2)c(C)c1[N+](=O)[O-] (centres undefined),2,-2%,?,-10,?,56µM*
CC(=O)c1cc(-c2ccccc2)n(CC(=O)Nc2cc(C)cc(C)c2)c1C,-2,32%,-2%,4,-1%[57.1 µM],18%
CC1NC(=O)NC1CCCCC(=O)O (centres undefined),4,-19%,nt,3,0%[11.4 µM],21%[59 µM]
CSc1ccccc1C(=O)OCC(=O)N1CCCC1=O,-6,23%,-3%,7,-1%,?
Cc1ccccc1-n1c(Cn2c(=O)sc3ccccc32)nnc1SCC(=O)N1CCOCC1,7,12%,6%,6,-32%,-15%
COc1ccc(N2CCN(C(=O)CCNS(=O)(=O)c3cccs3)CC2)cc1,8,16%,-33%,-6,-11%,25µM*
CCOc1c(C)cc2[nH]c(CCC(=O)O)nc2c1C,0,29%,-3%,9,-6%,13µM*
O=C(c1ccco1)n1nc(-c2ccccc2)nc1NCc1ccccc1Cl,nt,33%,-2%,nt,10%,4%[59 µM]
O=C(CNC(=O)C1CCCC1)OC(C(=O)Nc1cc(C(F)(F)F)ccc1Cl)c1ccccc1 (centres undefined),nt,nt,nt,nt,-11%,nt
COC(=O)c1ccc([C@@H]2Nc3c(cccc3C(F)(F)F)[C@@H]3C=CC[C@@H]32)cc1,nt,123%,62%,nt,26%,47%[59 µM]
CCCC(=O)N(c1ccc2oc3c(c2c1)CCCC3)S(=O)(=O)c1ccc(CC)cc1,nt,5%,-13%,nt,-10%,1%[59 µM]
SMILES,CtBP-E1A blk,HP1b chromo inh,BAZ2B inh,Six1-Eya2 inh,JMJD2A Tudor,G9a inh
NC1(C(=O)O)CCCCC1,nt,nt,nt,nt,nt,1.9µM*!
O=C(CCNS(=O)(=O)c1cccs1)N1CCN(c2cccc(C(F)(F)F)c2)CC1,6,6%,4%,5,-14%,0%[2.33 µM]
CC(=O)c1cc(-c2ccccc2)n(CC(=O)NC2CCCC2)c1C,4,27%,?,-1,-8%,-7%[59 µM]
CCNc1ccc(Br)cc(C(=O)/C=C/c2ccc(Cl)cc2)c1=O,2,-35%,10µM*,-11,45µM*,10µM*
Oc1c(/C=N/c2ncn[nH]2)ccc2ccccc12,-1,28%,-3%,-5,?,2.2µM*
O=C(Cc1ccccc1[N+](=O)[O-])NCC(=O)c1ccc2c(c1)OCO2,14,32%,nt,-4,-1%,nt
Cc1ccsc1CN(C(=O)COc1ccc(Cl)cc1)C1CCS(=O)(=O)C1 (centres undefined),nt,32%,-11%,nt,-7%,3%[59 µM]
CC(=O)Nc1ccc(C(=O)OCC(=O)Nc2ccc(N3CCOCC3)cc2)cc1,-1,40%,-6%,-3,-13%,?
O=[N+]([O-])c1ccc(N/N=C\c2cccn2-c2ccccc2)nc1,?,?,?,?,40µM*,?
O=C(c1ccc(-n2cncn2)c2ccoc12)N1CCOCC1,1,nt,nt,3,nt,nt
C=CCn1c(O)c(CN2CCCCC2)c(C)c(C#N)c1=O,0,19%,-33%,-7,-16%,50µM*
CCN(Cc1ccccc1)C(=O)Cn1c(=O)n(-c2ccc(Cl)cc2)c(=O)c2c(C)c(C)sc21,nt,44%,-14%,nt,-15%,5%[59 µM]
COc1ccc(C(=O)Nc2ccc3oc(-c4ccc5ccccc5c4)nc3c2)cc1Br,nt,5%,-3%,nt,-10%,-36%[59 µM]
Cc1cc(NC(=O)CS(=O)(=O)c2ccc(F)cc2)no1,-2,27%,1%,5,-14%,?
CCc1ccc(CNc2ccc3c(c2)ncn3CC)cc1,-21,?,?,-16,45µM*,11µM*
CN(CC(O)COc1c(F)cc(Br)cc1F)C1CCCCC1 (centres undefined),3,-9%,9%,16,-18%,10%[59 µM]
O=C(CSc1cccc[n+]1[O-])Nc1cccc(Oc2ccccc2)c1,3,28%,1%,-3,1%,-41%
Cc1ccc(NC(=S)C2=C(O)c3sccc3N(C)S2(=O)=O)cc1,-1,6%,-39%,1,-26%,18µM*
COc1cc(/C=C2/SC(=S)N(Cc3ccccc3)C2=O)ccc1O,?,?,40µM*,?,40µM*,45µM*
